Screens deposited in PubChem by The Scripps Research Institute Molecular Screening Center.
This is a sample that favours compounds with a hit; in the whole collection about 3.4% have one here.
GPR151 ag = activators of human GPR151; 650,000 tested, 1% active; AID 1508602; activation, % at 11.2 µM; Q8TDV0; PathHunter beta-arrestin GPR151 cells, luminescence; in the data active = activation above about 4.9%;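 also: 0% = median of compound wells and 100% = cells with positive control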
TEAD-YAP block = TEAD-YAP interaction inhibition; HEK-TIYL cells, TEAD-Gal4/YAP UAS-luciferase luminescence; inhibition, % at 9.12 µM; 640,000 tested, 1.4% active; in the data active = inhibition above about 32%;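 also: 0% = median of test compound wells and 100% = reference inhibitor wells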
FBW7 activator = activators of human E3 ligase FBW7; 650,000 tested, 0.13% active; Q969H0; AID 1259310; normalized activity (activation), % at 26.1 µM; AlphaScreen FBW7–phospho-cyclin E peptide binding, activator screen; in the data active = normalized activity above about 1.9%;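 also: purified mutant Fbw7 with reduced substrate affinity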
MITF inh = inhibitors of human MITF; AlphaScreen MITF homodimerization, bead proximity signal; 650,000 tested, 0.91% active; inhibition, % at 2.6 µM; O75030; in the data active = inhibition above about 50%;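 also: 0% = vehicle wells with protein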
GPR151 conf act = human GPR151 activation, confirmation screen; shares compounds with GPR151 ag; GPR151 PathHunter beta-arrestin cells, luminescence, 90 min; % of EA-reagent control over plate median; activation, % at 11.2 µM; 6,700 tested, under 10 active;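 active = mean percent activation across replicates above the confirmation screen cutoff of 4.91%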
GPR119 ag = counter-screen for GPR151 activators: effect on human GPR119 | shares compounds with GPR151 ag | GPR119 PathHunter beta-arrestin cells, luminescence, 90 min; 0 = compound-well median, 100 = enzyme-acceptor control | activation, % at 11.2 µM | 6,700 tested, 0.3% active | AID 1508611;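 active = mean percent activation in the counterscreen above 29.09%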;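 also: counterscreen on off-target GPR119 to flag nonselective hits from the GPR151 activator screen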
Target sequence (Q8TDV5 whole entry, looked up): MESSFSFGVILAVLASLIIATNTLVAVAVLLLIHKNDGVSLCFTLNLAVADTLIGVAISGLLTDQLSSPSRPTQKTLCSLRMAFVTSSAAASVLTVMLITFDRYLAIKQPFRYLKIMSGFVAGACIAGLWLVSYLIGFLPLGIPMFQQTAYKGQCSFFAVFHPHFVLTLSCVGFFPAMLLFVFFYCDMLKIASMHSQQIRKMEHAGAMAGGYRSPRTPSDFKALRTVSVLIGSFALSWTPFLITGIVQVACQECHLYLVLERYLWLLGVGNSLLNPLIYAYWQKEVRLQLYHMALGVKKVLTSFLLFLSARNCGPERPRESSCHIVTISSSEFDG
* = called active by the depositor; . = no result given; ! = not confirmed by another sample.

SMILES | GPR151 ag | TEAD-YAP block | FBW7 activator | MITF inh | GPR151 conf act | GPR119 ag
COC(=O)C1=CN(CCC23CC4CC(CC(C4)C2)C3)C=C(C(=O)OC)C1c1ccc(Cl)cc1 | 0 | 7 | 0 | 4 | . | .
CCCOC(=O)C(C)Oc1ccc2c(=O)c(Oc3cccc(C)c3)coc2c1 (configuration not stated) | 0 | 11 | 1 | 0 | . | .
O=S(=O)(Cc1ccccc1)N1CCCC(N2CCOCC2)C1 (configuration not stated) | 20* | -10 | 0 | 6 | 0 | 15
CCc1ccc2oc(-c3cccc(NC(C)=O)c3)nc2c1 | -6 | -12 | 1 | 0 | . | .
Cc1ccc(/C=C2\C(=O)NC(=O)N(c3cccc(Br)c3)C2=O)cc1[N+](=O)[O-] | 5.1* | 8 | 0 | -4 | 0 | 12
COCCNC(=O)CCC1CCN(C(=O)C2=CCCC2)CC1 | -1 | -3 | 0 | 0 | . | .
O=C(NCc1csc(-c2cccs2)n1)Nc1ccc2c(c1)OCCCO2 | -1 | 11 | 1 | 7 | . | .
S=c1nc2c(n[nH]1)c1ccccc1n2CCc1ccccc1 | 6.5* | 4 | 0 | 7 | 2 | 7
CC(C)(C)NS(=O)(=O)c1ccc(NC(=O)COc2ccc3ccccc3c2)cc1 | 1 | 10 | 0 | 0 | . | .
N#Cc1ccccc1NC(=O)c1cc2c(s1)-c1ccccc1S(=O)(=O)C2 | 0 | 17 | 0 | 3 | . | .
Cc1cc2nc(-c3cc(NC(=O)c4cccnc4)ccc3Cl)oc2cc1C | 5.3* | -9 | 0 | -3 | 0 | 13
COc1cc(/C=N/n2c(-c3ccncc3)n[nH]c2=S)cc(Br)c1O | 5.0* | 4 | 0 | -7 | 0 | -7
COc1cc(-c2cn3c(NC(=O)c4cccs4)c(C)nc3cn2)cc(OC)c1OC | 5.3* | -5 | 0 | -6 | 1 | 11
CCC1CCCCN1S(=O)(=O)c1cc(OC)c(Cl)cc1OC (configuration not stated) | 5.6* | -2 | 0 | 3 | 0 | 7
CCc1cccc(CC)c1NC(=O)C1CCN(c2ncccn2)CC1 | -1 | -8 | 0 | -5 | . | .
Cc1cc(OCCCCN2CC(C)OC(C)C2)ccc1[N+](=O)[O-] (configuration not stated) | 2 | 12 | 0 | 40 | . | .
Cc1nnc(SCC(=O)Nc2ccc(C)c([N+](=O)[O-])c2)s1 | 7.3* | 9 | 0 | 18 | -1 | -6
NCCCC[C@@H]1NC(=O)[C@H]2CN(C(=O)NCc3ccccc3)CCN2C1=O | 0 | -1 | 0 | -12 | . | .
CSc1nc(N)c2c(n1)NC1=C(C(=O)CC(C)(C)C1)C2c1ccncc1 (configuration not stated) | -1 | -4 | 0 | 12 | . | .
C=CCSc1nc2c(c(=O)[nH]1)C(c1ccc(C)o1)C1=C(CCCC1=O)N2 (configuration not stated) | 6.3* | 2 | 0 | 13 | 0 | -6
CN(C)CCOCCOc1ccc(Cl)cc1C(C)(C)C | 0 | -8 | 0 | 3 | . | .
O=C(Nc1cccc(Cl)c1)c1ccc(F)c(S(=O)(=O)N2CCc3ccccc3C2)c1 | 5.4* | -8 | 0 | 0 | 1 | 7
CCOc1ccccc1CNc1sc2c(c1C(=O)Nc1ccc(OC)cc1)CCC2 | 2 | 6 | 0 | -2 | . | .
NC1=NC(=O)/C(=C/c2cn[nH]c2-c2ccccc2)S1 | 0 | -1 | 0 | 0 | . | .
CC(C)N(C)Cc1nnnn1CC(=O)N1CCCN(Cc2cccc(F)c2)CC1 | -1 | 0 | 0 | -11 | . | .
SMILES | GPR151 ag | TEAD-YAP block | FBW7 activator | MITF inh | GPR151 conf act | GPR119 ag
COc1cc(C)c2c(c1)O/C(=C\c1ccc(OC)c(OC)c1OC)C2=O | 7.5* | -11 | 0 | 14 | 1 | -6
Nc1c(C(=O)NCc2ccccc2)nnn1Cc1ccc(Cl)cc1 | 2 | -5 | 0 | -6 | . | .
Cc1nc(NS(C)(=O)=O)sc1C(=O)O | 5.0* | 8 | 0 | 11 | 0 | 5
O=C(Nc1ccc2oc(-c3ccc(Br)cc3)nc2c1)c1cc([N+](=O)[O-])ccc1Cl | 6.6* | -8 | 1 | 16 | 0 | 3
CN1CCN(CCCN2c3ccccc3Sc3ccc(S(=O)(=O)N(C)C)cc32)CC1 | 5.4* | . | 0 | -5 | -1 | -7
Nc1c(C(=O)Nc2ccc(F)c(F)c2)nnn1Cc1ccc(F)cc1 | 0 | -9 | 0 | 5 | . | .
O=C(NCCO)/C(=C\c1cccc([N+](=O)[O-])c1)NC(=O)c1ccccc1 | 12* | 3 | 0 | 17 | -1 | -10
Cc1cc(NC(=O)CSc2nc3ccccc3c(=O)n2CC2CCC(C(=O)NCc3ccco3)CC2)no1 (configuration not stated) | -1 | -9 | 0 | 3 | . | .
CC(=O)N(c1cccc2ccccc12)C1C=CS(=O)(=O)C1 (configuration not stated) | 4.9* | -2 | 0 | -10 | 0 | -7
CCCCCCCCCCCCCCCCOP(=O)(O)OCC[N+](C)(C)C | 11*! | 5 | 0 | -13 | 0 | 6
Cc1nnc(-c2ccccc2)c(=O)n1/N=C/c1ccc2c(c1)OCO2 | 8.1* | -6 | 0 | -9 | 0 | 8
Cc1ccnc(SCC(=O)N2CCc3ccccc32)n1 | 5.4* | -40 | 0 | -6 | 0 | 9
Oc1c(Br)cc(/C=C/c2ccc3cccc(O)c3n2)cc1Br | -1 | 17 | 0 | 7 | . | .
Cc1cc(Nc2ccc(F)c(Cl)c2)nc(-n2nc(C)cc2C)n1 | -1 | 6 | 1 | 15 | . | .
COc1cccc(-c2nnc3sc(NC(=O)c4cc(OC)c(OC)c(OC)c4)nn23)c1 | 0 | 6 | 0 | 0 | . | .
O=c1oc2cc(Cl)c(O)cc2s1 | 1 | -2 | -1 | 19 | . | .
c1ccc(-c2ccc(C3=NN(c4ccccc4)C(c4ccccc4)C3)cc2)cc1 (configuration not stated) | 0 | 11 | 0 | 6 | . | .
Cc1[nH]c2ccccc2c1CCNC(=O)/C(=C/c1ccccc1)NC(=O)c1ccco1 | 6.0* | 0 | 0 | 0 | 0 | 10
O=C(Cn1nnc(-c2ccccc2)n1)Nc1ccccc1I | -2 | 3 | 0 | 27 | . | .
COc1cc(CN2CCN(Cc3cccc(C)c3)CC2)cc(OC)c1O | 0 | -6 | 0 | 46 | . | .
Cc1nc(C)n(-c2ccc(Nc3nccc(-c4cc(F)cc(-c5cn[nH]c5)c4)n3)cc2)n1 | 1 | -4 | 0 | 7 | . | .
COc1ccc(NC(=S)Nc2ccccn2)cc1 | 0 | -71 | 0 | -7 | . | .
O=C(Nc1cccc(C(F)(F)F)c1)C1C2CC3OC(=O)C1C3C2 (configuration not stated) | 6.3* | -2 | 0 | 1 | 1 | 15
